Results filed as inconclusive are left out. A call without a number means that no potency is given here. Activity calls are given as the source filed them. The call rests on the fitted dose curve.
Experiment: p53 small molecule agonists, cell-based qHTS assay with rat liver microsomes: qHTS cell viability counter screen (AID 1963580); further: nearly all actives have a fitted effect of over 45% in size
Details: p53RE-bla HCT-116 + rat microsomes, ATP viability, 16 h; series mostly up to 66 µM
Text: National Center for Advancing Translational Sciences [NCATS]
Division of Preclinical Innovation [DPI]
U.S. Environmental Protection Agency [EPA]
National Institutes of Environmental Health Sciences [NIEHS]
National Toxicology Program [NTP]
U.S. Food and Drug Administration [FDA]
p53, a tumor suppressor protein, is activated following cellular insult, including DNA damage and other cellular stresses. The activation of p53 regulates cell fate by inducing DNA repair, cell cycle arrest, apoptosis, or cellular senescence. The activation of p53, therefore, is a good indicator of DNA damage and other cellular stresses. The CellSensor p53RE-bla HCT-116 cell line contains a stably integrated beta-lactamase reporter gene under control of the p53 response elements. The activation of the reporter gene under culture conditions can be detected by fluorescence intensity. This cell line was used to screen the Tox21 10K compound library in the condition of presence of rat liver microsomes and to identify agonists that activate the p53 signaling pathway after in vitro metabolic activation (Ooka et al., Archive of Toxicology 96:1975-1987, 2022). The cytotoxicity of the Tox21 compound library against the p53 RE-bla HCT-116 cell line was tested in parallel by measuring the intra cellular ATP content in the same wells.
Tox21 Assay Protocol Summary:
The p53RE-bla cells were dispensed at 4,000cells/3ul/well in 1536-well black-clear bottom plates. After the assay plates were incubated at 37 C, 5% CO2 incubator for 5 hours, 23 nL of compounds dissolved in DMSO, positive controls or DMSO only was transferred to the assay plate. Following compound addition, 3 uL of rat liver microsomes (Molecular Toxicology, Boone, NC) at final concentration of 0.5 mg/mL and 1uL of B-Nicotinamide adenine dinucleotide 2'-phosphate (NADPH) at final concentration of 0.5 mg/mL were transferred to the assay plate. The plates were incubated at 37 C for 16 hours. 1 uL of LiveBLAzer detection mixture was added to each well and the plates were incubated at room temperature in the dark for 2 h. Fluorescence intensity at 460 and 530 nm emission and 405 nm excitation were measured by an Envision plate reader. For cell viability readout that measures cytotoxicity, 4 ul/well of CellTiter-Glo reagent was added into the assay plates using a Flying Reagent Dispenser. After 30 min incubation at room temperature, the luminescence intensity in the plates was measured using a ViewLux plate reader.
Potency means the concentration at half of the fitted maximal effect.

| Compound | Potency |
| --- | --- |
| O=[N+]([O-])c1cc(C(F)(F)F)c(Cl)c([N+](=O)[O-])c1Nc1ncc(C(F)(F)F)cc1Cl | 25.7 µM (active) |
| FC(F)C(F)(F)OCC(Cn1cncn1)c1ccc(Cl)cc1Cl (stereo not given) | inactive |
| CCOP(=S)(Oc1cnc(C(C)(C)C)nc1)OC(C)C (stereo not given) | inactive |
| Cc1nnc2n1-c1sc(CCC(=O)N3CCOCC3)cc1C(c1ccccc1Cl)=NC2 | inactive |
| C/C=C/C=O | inactive |
| CN(C)C(=O)Oc1cc(OC(=O)N(C)C)cc(C(O)CNC(C)(C)C)c1 (stereo not given) | inactive |
| CC(Cc1ccc(C(C)(C)C)cc1)CN1C[C@@H](C)O[C@@H](C)C1 (stereo not given in full) | inactive |
| CCN(CC)C(=O)N[C@@H]1C=C2c3cccc4[nH]cc(c34)C[C@@H]2N(C)C1 | inactive |
| O=C1NCN(c2ccccc2)C12CCN(CC1COc3ccccc3O1)CC2 (stereo not given) | inactive |
| Oc1c(Br)c(Br)c(Br)c(Br)c1Br | inactive |
| CCCCS(=O)(=O)Cl | inactive |
| N#C/C=C/C#N | inactive |
| CCCN1CCC[C@@H]2Cc3nc(N)ncc3C[C@H]21 | inactive |
| CCC1(c2cccc(O)c2)CCCCN(C)C1 (stereo not given) | inactive |
| CCOP(=O)(N=C1SCCS1)OCC | inactive |
| CCSC(C)CC1CC(=O)C(/C(CC)=N/OC/C=C/Cl)=C(O)C1 (stereo not given) | inactive |
| O=[N+]([O-])c1ccc(CCl)cc1 | inactive |
| O=[N+]([O-])c1ccccc1CCl | inactive |
| Clc1ccc(CSC(Cn2ccnc2)c2ccc(Cl)cc2Cl)cc1 (stereo not given) | inactive |
| CC(=O)/C=C/c1ccc2c(c1)OCO2 | inactive |

| Compound | Potency |
| --- | --- |
| S=C=NCc1ccccc1 | inactive |
| CCC(=O)c1ccc(Cl)cc1 | inactive |
| O=[N+]([O-])c1ccc(F)c([N+](=O)[O-])c1 | inactive |
| COc1cc(CC(C)N)cc2c1OCO2 (stereo not given) | inactive |
| CN(C)C(=O)Nc1cccc(OC(=O)NC(C)(C)C)c1 | inactive |
| CS(=O)(=O)c1cc(C(F)(F)F)ccc1C(=O)c1cnoc1C1CC1 | inactive |
| NCC1(CC(=O)O)CCCCC1 | inactive |
| O=[N+]([O-])c1ccc(Cl)c(Cl)c1Cl | inactive |
| Clc1cccc(SC2CCNCC2)n1 | inactive |
| Cc1cc(C(C)(C)c2ccc(O)c(C)c2)ccc1O | inactive |
| CCCCCCCCBr | inactive |
| c1ccc(C2CC2)c(OCC2=NCCN2)c1 | inactive |
| O=c1oc2ccccc2c(O)c1Cc1c(O)c2ccccc2oc1=O | inactive |
| O=C1CC[C@@]2(O)[C@H]3Cc4ccc(O)c5c4[C@@]2(CCN3CC2CC2)[C@H]1O5 | inactive |
| O=[N+]([O-])[O-].[Tl+] | inactive |
| CCOP(O)OCC | inactive |
| N#C/C(N)=C(/N)C#N | inactive |
| CCCSP(=O)(OCC)SCCC | inactive |
| CC1CCC(C(C)C)C(OC(=O)c2ccccc2N)C1 (stereo not given) | inactive |
| COCCOCCO | 1.62 µM (active) |
